The full list was thinned out, with hits kept by preference.
AmpC no deterg: qHTS Inhibitors of AmpC Beta-Lactamase (assay without detergent). P00811. AmpC nitrocefin hydrolysis, absorbance 480 nm, 0.0001% Triton. Potency, µM (highest dose often 57.1 µM), usual class: inhibitors. 330,000 compounds, 0.52% hits; note: nearly all actives have a fitted effect of over 20% in size
Target sequence (P00811 whole entry, looked up): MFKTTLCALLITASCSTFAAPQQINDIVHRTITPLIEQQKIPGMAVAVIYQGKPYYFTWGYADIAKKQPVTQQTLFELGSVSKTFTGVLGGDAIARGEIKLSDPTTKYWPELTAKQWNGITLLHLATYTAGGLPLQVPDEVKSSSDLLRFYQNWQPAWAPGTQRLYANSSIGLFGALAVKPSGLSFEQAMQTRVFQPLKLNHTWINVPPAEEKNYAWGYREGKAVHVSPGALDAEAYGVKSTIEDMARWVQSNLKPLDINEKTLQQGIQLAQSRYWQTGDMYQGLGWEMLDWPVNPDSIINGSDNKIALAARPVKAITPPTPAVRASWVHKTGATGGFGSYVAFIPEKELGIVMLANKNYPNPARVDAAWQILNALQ
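AmpC (5.3 nM in the dispensed reagent) in 20 mM phosphate pH 7.0 with 0.01% (detergent screen) or 0.0001% Triton X-100 was preincubated with compounds for 15 min at room temperature. Nitrocefin was then added from an 800 uM solution, and hydrolysis was followed at 480 nm.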
AMA1 RON2 block: qHTS for Inhibitors of AMA1-RON; Towards Development of Antimalarial Drug Lead: Primary Screen. Plasmodium falciparum AMA1 (3D7) - RON2 peptide interaction. AlphaScreen AMA1-biotinylated RON2 peptide binding. Potency, µM (doses to about 58.2 µM), actives largely listed as inhibitors. 360,000 compounds, 0.2% hits; note: nearly all actives have a fitted effect of over 45% in size
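AMA1 (3D7) with his tag at 25 nM final met compounds first, then biotinylated RON2 peptide at 25 nM; detection used donor plus acceptor beads, 10 µg/mL apiece, read by AlphaScreen after 30 min at room temperature.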
AmpC detergent: qHTS Inhibitors of AmpC Beta-Lactamase (assay with detergent). P00811. AmpC hydrolysis of nitrocefin, absorbance 480 nm, 0.01% Triton. Potency, µM (highest dose often 114 µM), hits mostly inhibitors. 370,000 compounds, 0.041% hits. AID 485294, 2010; note: nearly all actives have a fitted effect of over 25% in size
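20 mM phosphate pH 7.0 + 0.01% (detergent screen) or 0.0001% Triton X-100; 5.3 nM AmpC reagent; cpd preinc 15 min RT; nitrocefin (800 uM stock) to start; A480 q20 s × 4 min; Activity was normalised to no-enzyme and no-compound control wells.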
Shiga toxin inh: A qHTS for Small Molecule Inhibitors of Shiga Toxin | AID 2315, 2010 | inhibition, % at 38.7 µM | Vero cells, Shiga toxin protein synthesis inhibition reporter | 290,000 compounds, 9.2% hits; in the data active = inhibition mostly above about 28%, no sharp cut-off; inactive = mostly below about 43%
SARS PLP yeast: qHTS of Yeast-based Assay for SARS-CoV PLP | S. cerevisiae expressing SARS-CoV PLpro, growth rescue | Potency, µM (top dose mostly 32.9 µM), hits mostly activators | 330,000 compounds, 0.19% hits | AID 485353, 2010; calls by dose curve; note: nearly all actives have a fitted effect of over 55% in size
Cycloheximide cs: Cycloheximide Counterscreen for Small Molecule Inhibitors of Shiga Toxin | cell reporter, cycloheximide protein synthesis inhibition counterscreen | max response, % | 300,000 compounds, 12% hits | AID 2314, 2010; in the data active = max response mostly above about 13%, no sharp cut-off; inactive = mostly below about 14%; note: read at 38.3 µM for the half of the compounds with a filed dose
Large screens that a line does not name were inactive. Unless noted, calls come from the whole dose curve; as a rule, active = well fitted curve in the direction sought with a large enough effect; inconclusive = small, poorly fitted or top-dose-only effect, or another doubt; inactive = no such curve, though single readings can be large; an effect the other way counts as inactive or inconclusive.

CN(C)c1ccc(CNCCC(Cc2ccccc2)c2ccco2)cc1 (stereo not drawn)	AMA1 RON2 block 15.8µM
Cc1nc2cc(NC(=O)c3ccc(Cl)cc3)ccc2n1C	Cycloheximide cs 26 (no result: Shiga toxin inh)
Clc1ccc(-n2ncc3c(NCC4CCCO4)ncnc32)cc1 (stereo not drawn)	AmpC detergent inconclusive, Shiga toxin inh 50, Cycloheximide cs 40
CC(C)NC(=O)c1ccc(-c2ccccc2C(F)(F)F)o1	Shiga toxin inh 93, Cycloheximide cs 44
CCCOc1ncnc2c1sc1nc3c(cc12)COC(C)(C)C3	none
CCCCc1noc2c1/C(=N\O)CC(c1ccccc1)C2 (stereo not drawn)	Cycloheximide cs 22
Cc1ccc(S(=O)(=O)NCCNC(=O)C2CCCNC2=O)cc1 (stereo not drawn)	none
O=S(=O)(NC(=S)c1ccccc1)c1ccccc1	none (no result: AmpC no deterg, AmpC detergent, Shiga toxin inh, SARS PLP yeast, Cycloheximide cs)
Oc1ccc2ccccc2c1-c1sc(Nc2ccccc2)n[n+]1-c1ccc(F)cc1	none
Cc1cccc(SCC(=O)Nc2ccccc2[N+](=O)[O-])c1	Cycloheximide cs 16
Cc1ccc(NC(=O)CN2CCN(C(=O)c3ccco3)CC2)cc1	none
COc1cc(C2C3=C(CC(C)(C)CC3=O)Nc3c2c(=O)[nH]c(=O)n3Cc2ccccc2)ccc1O (stereo not drawn)	AmpC no deterg inconclusive, AmpC detergent inconclusive
CCCn1c(=O)c2ccccc2n2c(SCc3cc(=O)oc4ccc5ccccc5c34)nnc12	none
CCOc1ccc(N=NC2C(=O)N(C(N)=S)N=C2C)cc1 (stereo not drawn)	Cycloheximide cs 28.0 (no result: Shiga toxin inh)
CCCN(C(=O)c1ccc2c(=O)n3c(nc2c1)CCCCC3)c1cccc(Cl)c1	none (no result: AmpC no deterg, AMA1 RON2 block, Shiga toxin inh, SARS PLP yeast, Cycloheximide cs)
C[C@H](NC(=O)c1ccco1)C(=O)Nc1nc(-c2ccccn2)cs1	none (no result: AmpC no deterg, AmpC detergent, Shiga toxin inh, SARS PLP yeast, Cycloheximide cs)
CC1CC(C)CN(S(=O)(=O)c2ccc(NC(=O)c3ccc(=O)[nH]c3)cc2)C1 (stereo not drawn)	AmpC detergent inconclusive (no result: Shiga toxin inh, Cycloheximide cs)
CCOc1ccc(/C=N/OCC(=O)Nc2ccc(OCc3ccccc3)cc2)cc1OC	Cycloheximide cs 17
CN1CCN(CCc2nc3cc(NC(=O)c4ccco4)ccc3n2C)CC1	none
Nc1nc(N)nc(-c2ccc(Oc3ccccc3)cc2)n1	none
CCCn1c(C)cs/c1=N\C(=S)Nc1ccccc1	none
O=C(CSc1nc2ccccc2o1)N1c2ccccc2Sc2ccccc21	none
Cc1cc(=O)oc(C)c1C(=O)OCC(=O)c1ccc2ccccc2c1	Shiga toxin inh 52, Cycloheximide cs 30
COC(=O)c1ccc2nc(C)cc(Nc3ccc(N(C)C)cc3)c2c1	AMA1 RON2 block inconclusive
Cc1c(C(=O)N2CCN(S(C)(=O)=O)CC2)oc2ccccc12	Cycloheximide cs 9.2
Cc1ccc(NC(=O)NCc2ccccn2)cc1Cl	Shiga toxin inh 39, Cycloheximide cs 25
CCOc1ccccc1CSc1nc2ccccc2[nH]1	Cycloheximide cs 19.4
COc1cc(/C=N/Nc2nncn2/N=C/c2ccc(O)c(OC)c2)ccc1O	Shiga toxin inh 48.4, Cycloheximide cs 12.8
Cc1ccc2oc(-c3ccc(NC(=O)CC(C)C)cc3)nc2c1	AmpC detergent inconclusive, Shiga toxin inh 143, Cycloheximide cs 34
CCOC(=O)c1cccc(NC(=O)N2CC=C(c3c[nH]c4ccccc34)CC2)c1	none (no result: AmpC no deterg, AMA1 RON2 block, Shiga toxin inh, SARS PLP yeast, Cycloheximide cs)
CCN(CC)c1ccc(/C=N/NC(=O)c2ccc3c(c2)OCCO3)cc1	Shiga toxin inh 115, Cycloheximide cs 58
O=C(c1cc2c(=O)n3ccccc3nc2s1)N1CCOCC1	Shiga toxin inh 38.5, Cycloheximide cs 22.4
O=C(NN1CCCCC1)c1ccccc1	none
Cc1ccc2oc(-c3ccc(NC(=O)c4cccnc4)cc3)nc2c1	Shiga toxin inh 62, Cycloheximide cs 70
CC(C)CC(=O)Nc1cccc(-c2cn3ccsc3n2)c1	Shiga toxin inh 36, Cycloheximide cs 32
